Assay outcomes deposited in PubChem BioAssay by National Center for Advancing Translational Sciences (NCATS).
An excerpt weighted towards active compounds, which were near 21% of everything screened.
D3 antag – blocks the human D3 dopamine receptor. P35462. D3R cells, DiscoveRx beta-arrestin luminescence, antagonist mode; hits give low values. max response, negative = inhibition, %. hit rate 2.5% among 360,000. AID 652054; in the data active = max response below about -50%; inconclusive = no clear call, values can overlap the other calls
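Cells expressing the human receptor were seeded at 1500 cells/well, incubated overnight at 37 degrees C in 5% CO2, then exposed to library compounds with dopamine controls for 90 minutes at 37 degrees C before luminescent detection.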
IL-1B inflam inh – inhibitors of inflammasome signaling (IL-1 beta secretion) | THP-1 LPS/ATP IL-1B secretion, AlphaLISA, 16 h; hits give low values | activity change, % at 57.5 µM | hit rate 4.7% among 360,000 | AID 743279; in the data active = activity change below about -50%; inconclusive = mostly about -30% to -49%
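THP-1 cells pretreated 1 hr with compounds (up to 57.5 uM final), then stimulated with LPS (250 ng/mL final) plus ATP (1.25 mM final); secreted IL-1B measured by AlphaLISA after 16 hr, decreased signal indicating inhibition.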
D3 ag – D3 dopamine receptor (human) agonism. P35462. D3R DiscoveRx beta-arrestin cells, luminescence, 90 min. max activation, %. hit rate 0.58% among 410,000. AID 652048; in the data active = max activation above about 30%
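Cells at 1500/well, incubated overnight, then treated with pinned compounds (dopamine as control) for 90 min at 37 degrees C. DiscoveRx reagent added for 30 - 60 minutes at room temperature; luminescence read.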
ClpP mod – qHTS Assay for Activators of ClpP | ATP-dependent Clp protease proteolytic subunit (Bacillus subtilis (strain 168)), P80244 | purified B. subtilis ClpP, FRET peptide cleavage, 20 min | Potency, µM (doses to about 57.5 µM) | hit rate 1.9% among 340,000; active = well fitted falling curve with a large enough effect; inconclusive = small, poorly fitted or top-dose-only effect; inactive = no such curve, though single readings can be large or run the other way; also: the source files actives as falling curves though it sought activators and does not explain the sign; nearly all actives have a fitted effect of over 65% in size
Target sequence (P80244 whole entry, looked up): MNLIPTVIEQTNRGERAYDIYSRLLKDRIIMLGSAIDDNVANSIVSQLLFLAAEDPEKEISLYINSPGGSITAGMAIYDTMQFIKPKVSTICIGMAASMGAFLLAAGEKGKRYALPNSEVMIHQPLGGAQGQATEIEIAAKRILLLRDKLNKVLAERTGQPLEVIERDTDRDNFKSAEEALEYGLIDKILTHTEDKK
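Buffer: 100 mM Tris/HCl pH8, 100 mM KCl, 0.05% low protease BSA, 2.5% glycerol, 0.01% Tween-20. ClpP 10 microg/mL final; 20 min RT; delta FRET normalized to ADEP and DMSO controls.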
DT40 TDP1 CPT – DT40-hTDP1 cell growth loss with CPT | chicken DT40 Tdp1-/-;hTDP1 cells + 20 nM CPT, ATP luminescence, 48 h | Potency, µM (titrated, usually from 46.2 µM), most hits filed as inhibitors | hit rate 12% among 420,000 | AID 686979; also: nearly all actives have a fitted effect of over 55% in size
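Chicken DT40 Tdp1-/- cells stably complemented with human TDP1 were seeded at 400 cells/well in medium containing 20 nM camptothecin, exposed to pin-transferred compounds, and grown at 37 °C for at least 48 hr. Viability was read as ATP luminescence.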
TDP1 cell noCPT – qHTS for Inhibitors of human tyrosyl-DNA phosphodiesterase 1 (TDP1): qHTS in cells in absence of CPT. DT40 Tdp1-/- hTDP1 cells, no CPT, ATP luminescence, 48 h. Potency, µM (titrated, usually from 46.2 µM), usual class: inhibitors. hit rate 15% among 420,000; also: nearly all actives have a fitted effect of over 55% in size
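Seeded 400 DT40-hTDP1 cells/well (vehicle DMSO, no 20 nM CPT); pinned compounds; ≥48 hr at 37 °C; CellTiter-Glo luminescence as viability measure.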
A number is an active result; - = inactive; ? = inconclusive; . = no result given. Unless noted, calls follow the shape of the dose curve; as a rule, active = well fitted inhibition curve with a large enough effect; inconclusive = small, poorly fitted or top-dose-only effect; inactive = flat fitted curve, though single readings scatter.

SMILES | D3 antag | IL-1B inflam inh | D3 ag | ClpP mod | DT40 TDP1 CPT | TDP1 cell noCPT
CC(=C/c1ccccc1)/C=N/NC(=O)c1cccs1 | - | . | - | . | - | 5.2µM
Cc1ccc(-c2nc(C3CCN(S(=O)(=O)c4ccc(C(C)(C)C)cc4)CC3)no2)cc1 | - | - | - | - | ? | ?
O=C(OCc1nnc(-c2ccccc2)o1)c1ccccc1 | - | - | - | . | - | -
CCOC(=O)C1(C)CCCN1C(=O)c1ccccc1F (stereo not drawn) | - | - | - | - | - | -
CC(=O)c1cccc(-n2nnnc2SCC(=O)Nc2ccccc2N2CCCCC2)c1 | - | - | - | - | ? | 23.1µM
CC(NC(=O)Nc1ccc(F)cc1)c1ccc2c(c1)OCO2 (stereo not drawn) | - | - | - | - | - | -
Cc1cccc(NC(=O)CN2CCN(CC(=O)NCc3ccc(Cl)cc3Cl)CC2)c1C | - | - | - | - | 23µM | ?
NNC(=O)C1SCCN1S(=O)(=O)c1ccc(Cl)cc1 (stereo not drawn) | - | - | - | - | - | -
CCCn1c(=O)n(-c2ccccc2Cl)c(=O)c2sc3ccccc3c21 | . | . | - | - | ? | ?
COc1cc(CNC2CCCCCCC2)cc(Cl)c1OCC(N)=O | - | - | - | - | - | -
CCc1ccccc1NC(=O)C1CCN(C2=NS(=O)(=O)C(c3ccc(C)c(C)c3)=C2C)CC1 | . | . | - | - | ? | ?
O=C(c1ccccc1)c1ccc(OCC(O)CNCc2cccc(Cl)c2)cc1 (stereo not drawn) | - | -82 | - | - | ? | ?
OCCNC(=S)Nc1ccc(Oc2ccccc2)cc1 | - | - | - | - | - | -
Cc1ccc2c(c1)[C@H]1[C@H](CO2)[C@H](c2ccccc2)[C@]2(C)C(=O)Nc3cc(Cl)ccc3C(=O)N12 | - | - | - | - | ? | 21µM
COc1ccc(NC(=O)CSc2nnc(CN3CCOCC3)n2-c2ccccc2)cc1Cl | - | - | - | - | ? | -
Cc1cc(/C=C(\C#N)C(=O)Nc2ccccc2F)c(C)[nH]1 | - | - | - | - | - | -
S=C(Nc1cccc(Cl)c1Cl)NC1CCN(Cc2ccccc2)CC1 | -90 | -81 | - | - | 21µM | ?
O=C(/C=C/c1ccccc1)c1ccc2ccccc2c1 | -51 | ? | - | . | ? | 16µM
O=C(NN(c1ccccc1)c1ccccc1)c1ccc([N+](=O)[O-])o1 | - | -93 | - | . | ? | ?
COc1ccc(S(=O)(=O)N2CCCC(C(=O)NCc3cccnc3)C2)cc1C (stereo not drawn) | - | - | - | - | - | -
COc1ccc(NC(=O)c2cc(OC)c(OC)c(OC)c2)cc1S(=O)(=O)N1CCCCC1 | - | - | - | . | ? | ?
COc1ccc(CCNC(=O)c2cc(=O)c3cc(C)cc(C)c3o2)cc1OC | . | . | - | - | 20.6µM | 23.1µM
Cc1nnc2sc(-c3cccc4ccccc34)nn12 | - | - | - | 22µM | - | -
Cn1cc(C(=O)c2ccc(Cl)cc2Cl)cc1C(=O)N/N=C(\N)COc1ccc(F)cc1 | - | - | - | - | ? | 16.4µM
CCC1CN(C(=O)Nc2ccccc2F)c2cc(C)ccc2O1 (stereo not drawn) | . | . | - | - | ? | ?
SMILES | D3 antag | IL-1B inflam inh | D3 ag | ClpP mod | DT40 TDP1 CPT | TDP1 cell noCPT
CCOC(=O)C(=O)/C(C#N)=C/Nc1ccccc1 | -57 | - | - | - | - | -
FC(F)(F)c1nnc(-c2ccccc2)nc1Sc1ccc(Cl)cc1 | -93 | -98 | - | - | 5.2µM | 6.5µM
Cc1ccc(S(=O)(=O)N2CCN(C(=O)c3cc(C4CC4)nc4c3cnn4C(C)C)CC2)cc1 | - | ? | - | - | ? | 4.1µM
CCN(CC)C(=O)Cn1c(=O)n(Cc2ccc(C(=O)NCc3ccccc3Cl)cc2)c(=O)c2ccccc21 | . | . | - | - | - | -
CCN(CC(=O)NC1CCCC1)S(=O)(=O)c1ccc(F)cc1 | - | - | - | - | - | -
CCc1ccc(-n2c(=O)c3c4c(sc3n(CC(=O)N3CCC(C)CC3)c2=O)CCC4)cc1 | . | . | - | - | - | -
C=C(C)CN(CC)C(=O)CCc1nnc(CCc2c[nH]c3ccccc23)o1 | - | - | - | . | - | -
